# Experimental data reported in PubChem BioAssay (NCI).
# About 83,000 compounds went through this panel and 20% of them were active in at least one assay; those are over-represented in the sample as a whole.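 The test compound was applied at a single concentration to cells in 96-well plates for 48 hours, and percent growth was recorded.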 Activity calls are given as the source filed them.
# Tested on: PC-3 prostate
# Assay: NCI-60 one-dose screen, 48 h (100 = growth as untreated, 0 = no growth, -100 = all killed)
# Conditions: 10 µM unless noted
# Experimental: Growth inhibition of the PC-3 human tumor cell line is measured as a screen for anti-cancer activity. Cells are grown in 96 well plates and exposed to the test compound for 48 hours. Compounds are tested at a single concentration, which is 10^-5 M for most compounds. The reported endpoint is percent growth (GI% or GIPRCNT), where numbers from 0 - 100% represent growth inhibition, and numbers from -100% - 0 represent cell death. For example, a value of 40 represents 60% growth inhibition. A value of 0 means no net growth occurred over the course of the experiment. A value of -40 indicates 40% of cells at the beginning of the experiment died by the end of the experiment. A value of -100 means all cells are dead at the end of the experiment.
# NCI-60 Human Tumor Cell Lines Screen was performed using the standard one-dose NCI protocol, which is described in more detail at https://dtp.cancer.gov/discovery_development/nci-60/default.htm.
# Compounds with GIPRCNT values below 10 were considered active. Activity score was based on GIPRCNT using the following formula: […]
# Score is 0 for GIPRCNT values of 100 or above, 50 for GIPRCNT values of 0, and 100 for GIPRCNT values of -100.
row,SMILES,growth
1,COc1ccc(/C=C/C(=O)c2ccc(Oc3ncnc4ccccc34)cc2)cc1OC,82.1% (inactive)
2,O=C(O)c1ccccc1C(=O)c1ccc(I)cc1,91.2% (inactive)
3,CC(NCCC(c1ccccc1)c1ccccc1)c1ccccc1 (stereo not given),48% (inactive)
4,O=C(Nc1cccc(-n2ccc3c(NC(=O)c4ccccc4)ncnc32)c1)Nc1ccc(Cl)c(C(F)(F)F)c1,22.7% (inactive)
5,Cc1cc(SCc2ccc(Cl)cc2Cl)nc(SCc2ccc(Cl)cc2Cl)n1,108% (inactive)
6,O=C(Nc1ccc(-n2ccc3c(NC(=O)c4ccccc4)nccc32)cc1)Nc1cccc(C(F)(F)F)c1,13.6% (inactive)
7,CC(C)(C)OC(=O)NCc1cccc(N=C=S)c1,51.2% (inactive)
8,NS(=O)(=O)c1ccc(Nc2nc(O)c(/C=C3\C=Nc4ccccc43)s2)cc1,92.1% (inactive)
9,Oc1ccccc1/C=N/c1ccccn1,91.4% (inactive)
10,COc1cccc(-c2nc3sccn3c2-c2ccnc(NCCNC(=O)Nc3cccc(C(F)(F)F)c3)n2)c1,32.9% (inactive)
11,Cc1ccn2cc(Cc3cc(=O)oc4c3ccc3ccccc34)c(=O)nc2c1,104% (inactive)
12,CC(=O)Oc1ccc(C(OC(C)=O)OC(C)=O)cc1,104% (inactive)
13,COC1OCC(OS(=O)(=O)c2ccc(C)cc2)C(OC(=O)c2ccccc2)C1OC(=O)c1ccccc1 (stereo not given),47.8% (inactive)
14,CCCCC(=O)Nc1nc2ccc(SCCC)cc2s1,47.8% (inactive)
15,N#Cc1c(N)nc2c(c1N)C(c1ccc(Cl)cc1)C1=C(CCCC1=O)N2c1sc2c(c1C#N)CCCC2 (stereo not given),89% (inactive)
16,Cc1ccc(-c2nc3c(N=Nc4ccc(S(N)(=O)=O)cc4)c(N)nn3c(N)c2C#N)cc1,32.4% (inactive)
17,CC12CCC3C(CCC4CC(O)CCC43C)C1C/C(=C/O)C(=O)O2 (stereo not given),97.8% (inactive)
18,CCCCOc1c(N)cccc1C(=O)OCCN(CC)CC,86.8% (inactive)
19,O=C(Nc1cccc([N+](=O)[O-])c1)c1ccc2ccccc2c1O,51.9% (inactive)
20,Nc1c(C(=O)O)[nH]c(=O)[nH]c1=O,94.4% (inactive)

row,SMILES,growth
1,O=C(Nc1ccc(-n2cc(-c3ccncc3)c(-c3ccc(O)c(Cl)c3)n2)cc1)Nc1cc(C(F)(F)F)cc(C(F)(F)F)c1,50.4% (inactive)
2,CCCC(=O)Oc1ccc(/C(=C(\C)c2ccc(OC)cc2)c2ccc(OCCN3CCCCC3)cc2)cc1,64.7% (inactive)
3,COc1ccc(C2=NN(C(=O)COc3ccc(Cl)cc3)C(O)(c3cc(F)c(Cl)cc3Cl)C2)cc1OC (stereo not given),32.1% (inactive)
4,CCN(CC)CCNC(=O)c1c(C)[nH]c(/C=C2\C(=O)Nc3cc(NC(=O)NC(=O)c4ccc(OC)cc4F)ccc32)c1C,86.8% (inactive)
5,N#Cc1c(N)nc(Cl)c(C#N)c1C(=O)c1ccccc1,37.5% (inactive)
6,O=C(Nc1ccc(F)cc1)Nc1ccc(Br)c(C(F)(F)F)c1,4.68% (active)
7,COC(=O)c1oc2c(C(C)=O)c(OCCN3CCCCC3)ccc2c1C,93.9% (inactive)
8,ClC1c2ccccc2CCc2ccccc21,83.5% (inactive)
9,C#CCn1c(-c2cc(OC)c(OC)cc2Br)nc(-c2ccccc2)c1-c1ccccc1,25.2% (inactive)
10,CN(C)CCS(=O)(=O)Nc1cc(-c2ccc3ncnc(Nc4ccc(F)c(Cl)c4)c3c2)cnc1Cl,6.17% (active)
11,O=C1OC(c2ccc(-c3ccccc3)cc2)=C/C1=C/C=C/c1ccccc1,105% (inactive)
12,COc1cc2c(/C=C3/C(=O)Nc4ccc(O)cc43)c(Cl)n(Cc3cc(OC)c(OC)c(OC)c3)c2cc1C,11.3% (inactive)
13,O=C1COc2ccccc2C(=O)N1CCCCN1CCCCC1,57.7% (inactive)
14,C=C1C(=O)O[C@H]2[C@H]1CC/C(COC(=O)c1ccc3ccccc3c1)=C\CC[C@@]1(C)O[C@@H]21,-64% (active)
15,Nc1nc(Cl)cc(NCc2ccc(CNc3cc(Cl)nc(N)n3)cc2)n1,109% (inactive)
16,CC1OC(n2c3ccccc3c3c4c(c5c6ccccc6[nH]c5c32)C(=O)N(CCN[C@@H]2CCC[C@H]2N)C4=O)CC(O)C1O (stereo not given in full),9.72% (active)
17,CC(C)(C)C(=O)Nc1nc2c(s1)CCc1ccn(S(=O)(=O)c3ccccc3)c1-2,81.1% (inactive)
18,COc1ccc2c(-c3ccc(F)cc3)c(C#N)c(=NC(C)=O)oc2c1,30.6% (inactive)
19,COc1ccc(-c2cnc(-c3ccc(F)cc3)[nH]2)cc1,73.7% (inactive)
20,CC/C(=C(\CC)c1ccc(OCCN(CC)CC)cc1)c1ccc(OCCN(CC)CC)cc1,29% (inactive)
